# Calls of active or inactive are those of the source.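 How the source made its calls, unless noted: active means compound raises GLP1 secretion from the human gut endocrine cells, with no numeric limit stated; inactive means the rest.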
# Assay: glucagon-like peptide 1 release enhancers, primary assay, NCI-H716 cell line, NPC library (AID 1117341); further: reference of the scale not given here
# Conditions: NCI-H716 cells, at 10 µM, stronger effect = higher value
row,Compound,GLP1 secretion stimulation
1,CC[C@@]1(O)C(=O)OCc2c1cc1n(c2=O)Cc2c-1nc1ccccc1c2/C=N/OC(C)(C)C,14.3% (inactive)
2,CC1(C)O[C@@H]2C[C@H]3[C@@H]4CCC5=CC(=O)C=C[C@]5(C)[C@@H]4[C@@H](O)C[C@]3(C)[C@]2(C(=O)CO)O1,1.2% (inactive)
3,Cc1ccc(S(=O)(=O)NC(=O)NC2CCCCC2)cc1,-5.7% (inactive)
4,CCCCCC1Nc2cc(C(F)(F)F)c(S(N)(=O)=O)cc2S(=O)(=O)N1 (stereo not drawn),-0.1% (inactive)
5,CC(C)(C)NCC(O)COc1ccccc1OCC1CCCO1 (stereo not drawn),-2.1% (inactive)
6,NC(=O)NC1N=C([O][Al])NC1=O (stereo not drawn),-2.5% (inactive)
7,CC(C)CCOC(=O)c1ccc(N(C)C)cc1,1.7% (inactive)
8,Nc1nc(=O)n([C@@H]2O[C@H](CO)[C@@H](O)[C@@H]2F)cc1I,-3.9% (inactive)
9,CCOC(=O)c1cccnc1,1.1% (inactive)
10,CCN(CC)CCOC(=O)C1(c2ccccc2)CCCC1,-2.7% (inactive)
11,NS(=O)(=O)c1ccc(NC(=O)CCC(=O)O)cc1,0.1% (inactive)
12,CCCCCCCC(=O)OCC(O)CO (stereo not drawn),-3.4% (inactive)
13,Cc1nc(-c2ccc(Cl)cc2)oc1COC(C)(C)C(=O)O,-2.6% (inactive)
14,CN(CC1(C)CCCO1)S(=O)(=O)c1ccc(Cl)c(S(N)(=O)=O)c1 (stereo not drawn),2.8% (inactive)
15,CCC(=O)Oc1ccc2c(c1)CC[C@@H]1[C@H]2CC[C@]2(C)[C@@H](OC(=O)CC)CC[C@@H]12,2.4% (inactive)
16,Nc1ccc([N+](=O)[O-])c(C(F)(F)F)c1,-0.8% (inactive)
17,CN1N=C(C(N)=O)CCC1=O,2.5% (inactive)
18,CC(C)(C)C(=O)OCOC(=O)C1N2C(=O)CC2S(=O)(=O)C1(C)C (stereo not drawn),-1.3% (inactive)
19,CCCCCCCCCCCCCCCC(=O)OC(C)C,-1.2% (inactive)
20,CCCCN(CCN(CCCC)C(=O)N1CCOCC1)C(=O)N1CCOCC1,0.9% (inactive)

row,Compound,GLP1 secretion stimulation
1,CCc1cccc2c(CCO)c[nH]c12,0.1% (inactive)
2,CCc1cc(S(=O)(=O)O)c2cc(C(C)C)cccc1-2,-20.6% (inactive)
3,O=C(O)[C@@H]1CSCN1,-0.4% (inactive)
4,CCN1CCN(C(=O)N[C@@H](C(=O)N[C@@H]2C(=O)N3[C@@H]2SC(C)(C)[C@H]3C(=O)O)c2ccccc2)C(=O)C1=O,-0.4% (inactive)
5,O=C(O)c1ccccc1-c1ccc(C(F)(F)F)cc1,5.5% (inactive)
6,CCCc1ncc(C(=O)O)s1,-5.4% (inactive)
7,O=c1[nH]c2ccccc2c(=O)n1CCCl,2.8% (inactive)
8,CCCCCCCCCCCCCCCCCC(=O)[O][Al],-1.2% (inactive)
9,CCN[C@@H]1C[C@H](N)[C@@H](OC2OC(CN)=CCC2N)[C@H](O)[C@H]1O[C@H]1OC[C@](C)(O)[C@H](NC)[C@H]1O (stereo partly drawn),-0.5% (inactive)
10,CCCCCCCC/C=C/C(=O)O,-3.8% (inactive)
11,CC[C@@]1(c2ccccc2)NC(=O)N(C)C1=O,-0.6% (inactive)
12,Nc1ncnc2c1ncn2Cc1c(F)cccc1Cl,1.9% (inactive)
13,CC(C)(C)NCC(O)COc1ccc(NC(=O)NC2CCCCC2)cc1 (stereo not drawn),2% (inactive)
14,OC[C@H]1O[C@@H](n2cnc3c(=S)nc[nH]c32)[C@H](O)[C@@H]1O,-1.6% (inactive)
15,OCCCc1ccccc1,4.3% (inactive)
16,O=C(O)c1c(O)c(-c2ccccc2)nc2ccccc12,-0.1% (inactive)
17,Cc1onc(-c2c(Cl)cccc2Cl)c1C(=O)Cl,5.9% (inactive)
18,NC(=S)N=Nc1ccc(NN=C(N)N)cc1,-3.7% (inactive)
19,CC(=O)O[C@@H]1CC2C3CCc4cc(OC(=O)c5ccccc5)ccc4C3CCC2(C)[C@H]1OC(C)=O (stereo partly drawn),2.1% (inactive)

# Assay: HCT116 colon cancer cell growth inhibition, primary screen, CellTiter-Glo luminescence, NPC library (AID 1117342;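 active means compounds that lower survival of HCT116 colon cancer cells in the luminescence readout, no numeric limit stated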)
# Conditions: at 20 µM (top of the series)
row,Compound,inhibition of viability
1,CC[C@@]1(O)C(=O)OCc2c1cc1n(c2=O)Cc2c-1nc1ccccc1c2/C=N/OC(C)(C)C,35% (active)
2,CC1(C)O[C@@H]2C[C@H]3[C@@H]4CCC5=CC(=O)C=C[C@]5(C)[C@@H]4[C@@H](O)C[C@]3(C)[C@]2(C(=O)CO)O1,-6.5% (inactive)
3,Cc1ccc(S(=O)(=O)NC(=O)NC2CCCCC2)cc1,0.6% (inactive)
4,CCCCCC1Nc2cc(C(F)(F)F)c(S(N)(=O)=O)cc2S(=O)(=O)N1 (stereo not drawn),43% (inactive)
5,CC(C)(C)NCC(O)COc1ccccc1OCC1CCCO1 (stereo not drawn),-6.3% (inactive)
6,NC(=O)NC1N=C([O][Al])NC1=O (stereo not drawn),2.07% (inactive)
7,CC(C)CCOC(=O)c1ccc(N(C)C)cc1,19.9% (inactive)
8,Nc1nc(=O)n([C@@H]2O[C@H](CO)[C@@H](O)[C@@H]2F)cc1I,23.7% (inactive)
9,CCOC(=O)c1cccnc1,-17.8% (inactive)
10,CCN(CC)CCOC(=O)C1(c2ccccc2)CCCC1,4% (inactive)
11,NS(=O)(=O)c1ccc(NC(=O)CCC(=O)O)cc1,-10.5% (inactive)
12,CCCCCCCC(=O)OCC(O)CO (stereo not drawn),-7.47% (inactive)
13,Cc1nc(-c2ccc(Cl)cc2)oc1COC(C)(C)C(=O)O,8.5% (inactive)
14,CN(CC1(C)CCCO1)S(=O)(=O)c1ccc(Cl)c(S(N)(=O)=O)c1 (stereo not drawn),12.4% (inactive)
15,CCC(=O)Oc1ccc2c(c1)CC[C@@H]1[C@H]2CC[C@]2(C)[C@@H](OC(=O)CC)CC[C@@H]12,42.6% (inactive)
16,Nc1ccc([N+](=O)[O-])c(C(F)(F)F)c1,26.5% (inactive)
17,CN1N=C(C(N)=O)CCC1=O,15.3% (inactive)
18,CC(C)(C)C(=O)OCOC(=O)C1N2C(=O)CC2S(=O)(=O)C1(C)C (stereo not drawn),-4.1% (inactive)
19,CCCCCCCCCCCCCCCC(=O)OC(C)C,3.07% (inactive)
20,CCCCN(CCN(CCCC)C(=O)N1CCOCC1)C(=O)N1CCOCC1,25.7% (inactive)

row,Compound,inhibition of viability
1,CCc1cccc2c(CCO)c[nH]c12,-1.1% (inactive)
2,CCc1cc(S(=O)(=O)O)c2cc(C(C)C)cccc1-2,1.1% (inactive)
3,O=C(O)[C@@H]1CSCN1,3.3% (inactive)
4,CCN1CCN(C(=O)N[C@@H](C(=O)N[C@@H]2C(=O)N3[C@@H]2SC(C)(C)[C@H]3C(=O)O)c2ccccc2)C(=O)C1=O,23.9% (inactive)
5,O=C(O)c1ccccc1-c1ccc(C(F)(F)F)cc1,-0.77% (inactive)
6,CCCc1ncc(C(=O)O)s1,5.1% (inactive)
7,O=c1[nH]c2ccccc2c(=O)n1CCCl,30.4% (inactive)
8,CCCCCCCCCCCCCCCCCC(=O)[O][Al],5.4% (inactive)
9,CCN[C@@H]1C[C@H](N)[C@@H](OC2OC(CN)=CCC2N)[C@H](O)[C@H]1O[C@H]1OC[C@](C)(O)[C@H](NC)[C@H]1O (stereo partly drawn),-2.2% (inactive)
10,CCCCCCCC/C=C/C(=O)O,5.93% (inactive)
11,CC[C@@]1(c2ccccc2)NC(=O)N(C)C1=O,-10.2% (inactive)
12,Nc1ncnc2c1ncn2Cc1c(F)cccc1Cl,9.7% (inactive)
13,CC(C)(C)NCC(O)COc1ccc(NC(=O)NC2CCCCC2)cc1 (stereo not drawn),-0.2% (inactive)
14,OC[C@H]1O[C@@H](n2cnc3c(=S)nc[nH]c32)[C@H](O)[C@@H]1O,84.2% (active)
15,OCCCc1ccccc1,-1.15% (inactive)
16,O=C(O)c1c(O)c(-c2ccccc2)nc2ccccc12,39.2% (inactive)
17,Cc1onc(-c2c(Cl)cccc2Cl)c1C(=O)Cl,13.6% (inactive)
18,NC(=S)N=Nc1ccc(NN=C(N)N)cc1,4.5% (inactive)
19,CC(=O)O[C@@H]1CC2C3CCc4cc(OC(=O)c5ccccc5)ccc4C3CCC2(C)[C@H]1OC(C)=O (stereo partly drawn),0.9% (inactive)
